From PubChem BioAssay AID1159580 (chemical genetic matrix, 2015) come the findings set out here.

This test can be described thus: chemical genetic growth profiling, strain panel (AID 1159580).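 Further: tested at 20 µM; growth read once vehicle control cultures reached saturation at 30 °C; 1 = growth at the plate median or of vehicle wells.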 As to conditions: S. cerevisiae deletion strains, growth OD.

Structures are written as SMILES. Out of some 5,500 compounds screened, about 2,000 (36%) were called active. Not shown: some 18% with an inconclusive outcome. The list shows a part of the results. A number with no mark means an inactive call. No stated cut-off is given here; in the data, active means normalized growth mostly below about 0.91 (no sharp cut-off); inconclusive means no clear call, values can overlap the other calls; inactive means mostly above about 0.92.

`Fc1ccc(C(OCCN2CCN(CCCc3ccccc3)CC2)c2ccc(F)cc2)cc1`: the normalized growth by setting is: (locus YAL040C, strain CLN3, stronger effect = lower value) 1.02; (locus YCL061C, strain MRC1 (second series), stronger effect = lower value) 0.881 (active); (locus YDR150W, strain NUM1, stronger effect = lower value) 0.78 (active); (locus YDR363W, strain ESC2, stronger effect = lower value) 0.851 (active); (locus YER002W, strain NOP16, stronger effect = lower value) 1.06; (locus YGR078C, strain PAC10, stronger effect = lower value) 0.868 (active). In addition, the normalized growth reads like this: (locus YGR229C, strain SMI1, stronger effect = lower value) 0.0957 (active); (locus YJR075W, strain HOC1, stronger effect = lower value) 0.797 (active); (locus YMR263W, strain SAP30, stronger effect = lower value) 0.997; (locus YMR307W, strain GAS1, stronger effect = lower value) 0.891 (active); (locus YNL153C, strain GIM3, stronger effect = lower value) 0.661 (active); (locus YNL175C, strain NOP13, stronger effect = lower value) 0.972. Further, the normalized growth reads like this: (locus YNL197C, strain WHI3, stronger effect = lower value) 1.08; (locus YNL224C, strain SQS1, stronger effect = lower value) 1.05; (locus YNL322C, strain KRE1, stronger effect = lower value) 0.705 (active); (locus YOR083W, strain WHI5 (second series), stronger effect = lower value) 0.903; (locus YPL055C, strain LGE1, stronger effect = lower value) 0.583 (active).
